Bioassay records as filed in PubChem.
mIDH1 inhibitor: blocks human mutant IDH1 R132H enzyme. IDH1-R132H enzyme, NADPH consumption, diaphorase/resazurin fluorescence. Potency, µM (highest dose often 76.6 µM), for the others: top-dose activity change, negative = inhibition, most hits filed as inhibitors. 390,000 tested, 0.093% active. AID 602179; also: % is scaled to controls: 0 for no effect and ±100 for the full control effect; nearly all actives have a fitted effect of over 65% in size
Target sequence (O75874 whole entry R132H, stated change not applied): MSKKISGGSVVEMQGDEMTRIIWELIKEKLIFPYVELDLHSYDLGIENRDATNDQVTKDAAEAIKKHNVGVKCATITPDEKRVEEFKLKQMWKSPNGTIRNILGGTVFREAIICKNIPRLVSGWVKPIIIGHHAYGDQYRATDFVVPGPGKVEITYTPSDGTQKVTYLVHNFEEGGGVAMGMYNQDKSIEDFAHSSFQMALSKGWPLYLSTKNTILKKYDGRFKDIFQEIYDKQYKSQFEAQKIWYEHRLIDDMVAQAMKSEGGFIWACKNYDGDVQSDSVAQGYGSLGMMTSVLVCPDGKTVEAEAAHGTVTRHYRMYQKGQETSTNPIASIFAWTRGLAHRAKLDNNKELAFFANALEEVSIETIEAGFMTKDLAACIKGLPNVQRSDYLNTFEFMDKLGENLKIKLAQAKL
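IDH1-R132H (0.5 ug/mL) preincubated 30 min with compound, then NADPH (0.016 mM) and alpha-KG (2 mM) added; 80 min at RT, pH 7.5. Remaining NADPH coupled via diaphorase/resazurin to fluorescence (540/590 nm); concentration-response curves normalized to no-enzyme control.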
Nrf2 ARE act: activates Nrf2 signaling | AREc32 ARE-luciferase reporter (MCF7-derived line), luminescence, 24 h | Potency, µM (doses to about 46.1 µM), without a hit: at the highest dose activation, most hits filed as activators | 410,000 tested, 0.31% active | AID 624171; also: % of control where 0% means no effect; nearly all actives have a fitted effect of over 65% in size
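Steps: seed AREc32_Fluc cells (1000/well, 5% FBS OPTI-MEM); incubate overnight at 37 deg C; add 23 nL compound; incubate 24 hr; add Steady-Glo; hold 30 min RT; read luminescence.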
A549 tox: kills or reduces viability of A549 cells in Nrf2 counter-screen | A549 ARE-Fluc cells, CellTiter-Fluor viability, 18-24 h | Potency, µM (highest dose often 46 µM), for inactives: at the highest dose activity change, negative = cytotoxicity, usual class: inhibitors | 390,000 tested, 0.16% active | AID 504648; also: % is scaled to controls: 0 for no effect and ±100 for the full control effect
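Cytotoxicity counterscreen: CellTiter-Fluor fluorescence was measured in A549 ARE_Fluc cells after 18-24 h of compound exposure in a concentration series. The subsequent BugLite luminescent read reports ARE-luciferase activity.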
Nrf2 inh: Nrf2 pathway inhibition | 360,000 tested, 2.1% active | A549 ARE-Fluc reporter, luciferase luminescence, 18-24 h | Potency, µM (top dose mostly 46 µM), without a hit: at the top dose activity change, negative = inhibition, most hits filed as inhibitors; also: % is scaled to controls: 0 for no effect and ±100 for the full control effect; nearly all actives have a fitted effect of over 60% in size
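In this cell-based qHTS, ARE-driven firefly luciferase in A549 cells reports Nrf2 activity; the luminescent signal after BugLite lysis is the measured value, with a prior CellTiter-Fluor read for cell health.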
ELG1 DNA repair: blocks ELG1-dependent DNA repair in HEK293T cells. AID 504467. HEK293T ELG1-luciferase reporter, luminescence, 16 h; DNA damage induced by 5-fluorouridine. Potency, µM (doses to about 46.1 µM), inactives show at the top dose activity change, negative = inhibition, most hits filed as inhibitors. 330,000 tested, 2.3% active; also: % is scaled to controls: 0 for no effect and ±100 for the full control effect; nearly all actives have a fitted effect of over 55% in size
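5-Fluorouridine DNA damage + compound/DMSO, 2,000 cells/well, 16 h, 37 °C/5% CO2. ONE-Glo, 30 min RT, luminescence. Readout = decrease in reporter signal.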
Numbers without * were called inactive; ? = inconclusive; nt = no result given; [ ] = dose if it differs, or a comment. This is a sample that favours compounds with a hit; in the whole collection about 3.8% have one here. Calls follow the shape of the dose curve; as a rule, active = well fitted curve in the direction sought with a large enough effect; inconclusive = small, poorly fitted or top-dose-only effect, or another doubt; inactive = no such curve, though single readings can be large; an effect the other way counts as inactive or inconclusive. Potency is read from the fitted curve at half-maximal effect.

SMILES	mIDH1 inhibitor	Nrf2 ARE act	A549 tox	Nrf2 inh	ELG1 DNA repair
CCc1nc2oc3ccccc3c(=O)c2c(=O)n1CCOC	2%	2%	-6%	-6%	6%
CC(C)OCCCNC(=O)CN1C(=O)c2cccnc2Sc2ccccc21	-4%	-1%	-6%	?	nt
C[C@H](CO)N1C[C@H](C)[C@@H](CN(C)S(=O)(=O)c2cccs2)Oc2ccc(NC(=O)CCC(F)(F)F)cc2C1=O	9%	5%	-4%	0%	-21%
COc1cccc(/C=C2\CCc3ccccc3C2=O)c1	0%	?	-1%	8%	?
O=C(Nc1nnc(S(=O)(=O)N2CCCC2)s1)c1ccc(F)cc1	32%	0%	-1%	?	nt
COc1ccc(CCNC(=O)c2csc3c2CCCCC3)c(OC)c1	?	3%	9%	?	nt
CSCCOC(=O)C1=C(C)NC(=O)NC1c1ccc2c(c1)OCO2 (stereo not drawn)	1%	-1%	-2%	-13%	-13%
COC(=O)c1ccc(NC(=O)c2ccc(NS(=O)(=O)c3cccc4cccnc34)cc2)cc1	4%	-1%	0%	0%	-2%
CCC1CCc2c(sc(NC(=O)C3c4ccccc4Oc4ccccc43)c2C(=O)OC)C1 (stereo not drawn)	-6%	5%	-3%	9%	nt
COc1ccc(C2CC(=O)N(Cc3ccccc3)c3c2c(C)nn3-c2nc(C)cc(C)n2)c(OC)c1 (stereo not drawn)	-10%	-1%	-1%	6%	nt
CCc1nnc(NC(=O)CCC(=O)NC2CCCCCCC2)s1	-7%	0%	-18%	-7%	15%
CC(=O)Nc1ccc(N/C=C/C(=O)c2ccccc2)cc1	1%	2%	-10%	?	?
CC(=O)Sc1nc(-c2ccccc2)[nH]c1S(=O)(=O)c1ccc(C)cc1	9%	2%	-3%	7%	1%
O=C(CSc1nnc2ccc3ccccc3n12)c1ccc(F)cc1	-5%	13µM*	0%	?	nt
O=C(NCCCN1CCN(Cc2ccccc2)CC1)C1CCN(c2nnc(-n3cccc3)s2)CC1	2%	4%	-10%	?	7.1µM*
O=c1cc(C(F)(F)F)[nH]c2ccc(OC(F)(F)F)cc12	19%	3%	?	?	?
CC(C)N1C(=O)/C(=C\c2nc3ccccc3c(=O)n2-c2ccccc2)c2ccccc21	0%	18%	?	?	13µM*
COc1ccc(S(=O)(=O)Nc2ccccc2)cc1	3%	0%	2%	-9%	nt
O=C(Nc1cccc(S(=O)(=O)N2CCCCCC2)c1)c1cc(=O)c2ccccc2o1	1%	9%	-14%	18µM*	12µM*
CCN(CC)C(=O)c1ccc2nc(-c3ccccc3)c(-c3ccccc3)nc2c1	-4%	4%	1%	?	?
O=C(CN1CCN(c2ccccn2)CC1)Nc1ccc([N+](=O)[O-])cc1C(=O)Nc1ccccc1F	-8%	1%	?	?	12µM*
CCN1CCN(C(c2cccc(F)c2)c2c(O)cc(C)n(CCOC)c2=O)CC1 (stereo not drawn)	-2%	4%	7%	nt	nt
CCn1c(-c2cc(-c3ccccc3OC)nc3ccccc23)n[nH]c1=S	7%	-1%	0%	-15%	16µM*
CNC(=O)c1ccc(Nc2nc(-c3ccccc3)nc3ccccc23)cc1	-7%	5%	-24%	23µM*	15µM*
Cc1cccc(S(=O)(=O)Nc2cccc3c2C(=O)c2ccccc2-3)c1	0%	9%	-29%	18µM*	0%
SMILES	mIDH1 inhibitor	Nrf2 ARE act	A549 tox	Nrf2 inh	ELG1 DNA repair
CC1=Nc2cc(C(=O)NCCCOC(C)C)ccc2Sc2ccc(C)cc21	4%	-1%	-12%	23µM*	?
C[C@H](CO)N1C[C@H](C)[C@@H](CN(C)S(C)(=O)=O)Oc2c(NC(=O)Nc3ccc4c(c3)OCO4)cccc2C1=O	5%	4%	2%	-8%	20%
CCC(c1nnnn1CCc1ccccc1)N(Cc1ccco1)Cc1cc2c(C)ccc(C)c2[nH]c1=O (stereo not drawn)	3%	4%	?	18µM*	?
O=C(N/N=C/c1cccs1)c1cncc(Br)c1	1%	0%	-3%	?	-17%
CCCCC[n+]1ccn(C2=C([O-])c3ccccc3C(=O)/C2=N\S(=O)(=O)c2ccc(Br)cc2)c1	-13%	1%	?	?	?
Cc1cccc(C)c1-n1c(SCC(=O)N2CC(=O)Nc3ccccc32)nc2ccccc2c1=O	?	-1%[9.22 µM]	-16%	23µM*	-29%
CNS(=O)(=O)c1cn(CC(=O)N2CCN(c3cc(C)ccc3C)CC2)cc1S(=O)(=O)NC	9%	-1%	6%	?	nt
CCN(CC)S(=O)(=O)c1ccc(Cl)c(NC(=O)COC(=O)c2c(C)noc2C)c1	-2%	3%	2%	?	18µM*
Cn1c(=O)n(Cc2ccccc2)c(=O)c2c1nc1n2CCCN1Cc1ccccc1	2%	0%	0%	nt	-1%
COc1ccc(CCN(C)C(=O)c2cc(S(=O)(=O)N3CCCCCC3)ccc2OC)cc1OC	-12%	0%	-6%	?	-2%
COc1ccccc1NC1=Nc2cccc3cccc1c23	7%	0%	26µM*	-28%	-7%
Cc1c(NC(=O)C(C)OC(=O)c2cccs2)c(=O)n(-c2ccccc2)n1C (stereo not drawn)	0%	0%	1%	8%	?
COc1ccc(Nc2nc3ccccc3nc2NS(=O)(=O)c2cccs2)cc1	1%	0%	-19%	16µM*	-11%
CCS(=O)(=O)Nc1ccc(-c2cc(-c3ccccc3)c3cc(C)ccc3n2)cc1	0%	7%	?	23µM*	?
Cn1cc(CN2CCCC(C(=O)Nc3cccc(-c4cc5ccccc5[nH]4)c3)C2)cn1 (stereo not drawn)	0%	-1%	?	23µM*	3%
NC(=O)c1nc(-c2ccc(F)c(F)c2)nc2c1[nH]c(=O)n2-c1cccc(Cl)c1	nt	3%	10%	-16%	nt
Cc1cc2cc(C(c3nnnn3C3CCCC3)N(Cc3cccnc3)Cc3ccco3)c(=O)[nH]c2cc1C (stereo not drawn)	2%	9%	?	?	18µM*
CC(=O)NC(c1ccc2ccccc2c1)c1ccc2cccnc2c1O (stereo not drawn)	-16%	0%	-20%	15µM*	?
CCCC12CN3CC(CCC)(CN(C1)C3c1ccc(OCc3ccccc3)cc1)C2=O (stereo not drawn)	22%	1%	-7%	?	nt
COc1ccc(CN2CC(=O)N(c3ccc(C)c(C)c3)C2=S)cc1OC	7%	7%	2%	-10%	16µM*
Cc1ccc(NC(=O)CSC2=C(C#N)C(c3ccc4c(c3)OCO4)C3=C(CCCC3=O)N2)c(C)c1 (stereo not drawn)	10%	3%	nt	12µM*	?
